Data on 24 sequences can be found in article PMC7819943, “Rice protein-binding microarrays: a tool to detect cis-acting elements near promoter regions in rice”.

In all, about 68,000 sequences were measured (“fluorescence intensity (a.u.)”: median about 9,100, highest 2% from about 16,000 on). The full list was thinned out, with the highest values kept by preference.

Sequence of OsWRKY34 (Q0JBA9 entry or part of it): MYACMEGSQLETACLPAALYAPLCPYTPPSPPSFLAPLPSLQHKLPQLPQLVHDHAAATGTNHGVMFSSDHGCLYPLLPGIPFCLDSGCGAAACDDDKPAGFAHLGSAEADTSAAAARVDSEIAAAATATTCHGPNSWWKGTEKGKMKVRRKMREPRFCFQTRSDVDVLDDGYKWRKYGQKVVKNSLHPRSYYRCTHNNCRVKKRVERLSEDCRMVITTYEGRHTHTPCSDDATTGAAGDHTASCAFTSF

This experiment concerns the target OsWRKY34 (Oryza sativa, UniProt Q0JBA9 1-250). As to the kind of experiment: protein-binding microarray (RPBM); PBS, 2% BSA, 51.3 ng/ul salmon testes DNA, 50 uM zinc acetate, 200 nM TF, 25 C, 1 h; high values mean tight binding. Conditions: protein: recombinant; tags: N-terminal polyhistidine and DsRed monomer fusion (pET32a); label: CyDye5-dUTP incorporated in the synthesized complementary strand; 3' TTTTT single-stranded linker to array surface; dsDNA, one strand shown. The method, boiled down:
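Binding signal here means per-feature fluorescence intensity in arbitrary units. The values were read on an Axon 4000B scanner after a custom Agilent array, double-stranded by primer extension with Cy5-dUTP, was incubated with 200 nM protein at 25 °C for 1 h in PBS with 2% BSA, salmon testes DNA and 50 µM zinc acetate, then washed. The proteins were transcription factors with an N-terminal polyhistidine tag and DsRed, expressed in E. coli BL21-CodonPlus and purified on Ni–NTA.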
“GCGGAGGCAGGGAGGGTTTTGGAATTTTCGGCCGCCGTTGCGGAGTCACCTAGTGCAG”: the binding signal is 10100 fluorescence intensity (a.u.). The same measure for “AGTATCAAGCGATACAGGAGCTCCTCACTCCATCTCTCTACGGAGTCACCTAGTGCAG”: 8330 fluorescence intensity (a.u.); for “CCCCTCGAGTCTGATCCTCCCACTACCAACGTCCACCGGCCGGAGTCACCTAGTGCAG”: 9210 fluorescence intensity (a.u.); for “ATCAATTTATCACCCGCTGACTCATCTTTATTGTATCTGCCGGAGTCACCTAGTGCAG”: 8420 fluorescence intensity (a.u.).

With “AAGTACTCCCTCCGTATTTTAATGTATGACGCCGTTGACTCGGAGTCACCTAGTGCAG”, the binding signal is 9690 fluorescence intensity (a.u.).

Turning to “GGTGGGTTTCGTGGTACGGCTCGCTCTCGTGGTGGGGAATCGGAGTCACCTAGTGCAG”, the binding signal is 19700 fluorescence intensity (a.u.).

For “CCTCGTTTTTTTTTTTGGGTTCATCTCGTGTGTTCCGTGACGGAGTCACCTAGTGCAG”, the binding signal is 18400 fluorescence intensity (a.u.). In the case of “AGAGGTTTGGGGTTGGTTCATCTCGCGGGCTTGGGCGGCGCGGAGTCACCTAGTGCAG”, the binding signal is 14400 fluorescence intensity (a.u.). The same measure for “ATTTGCACCTGTTGAATGGGCATGTCTTGTGTGTGTTTCTCGGAGTCACCTAGTGCAG”: 8400 fluorescence intensity (a.u.). Consider “GATTTAGCCAGTATAATTTGGCTTCTTACCTATCCATTTTCGGAGTCACCTAGTGCAG”, for which the binding signal is 9130 fluorescence intensity (a.u.). As for “CACCTTGACTCAGCGTGGTTGACTCTAGTCAACTTGTCACCGGAGTCACCTAGTGCAG”, the binding signal was 10400 fluorescence intensity (a.u.). Regarding “ATCTTTTTCTACTATCACTATATCATATTCTATTTTTTTTCGGAGTCACCTAGTGCAG”, the binding signal is 10500 fluorescence intensity (a.u.). With “GGTATAGTTTTATACTGTTTATATCCAACGTTTGACCGTTCGGAGTCACCTAGTGCAG”, the binding signal was 10200 fluorescence intensity (a.u.). The same measure for “GCACCTCTTTCCTATCACGCGTCACCTTGCTCCATTGTCGCGGAGTCACCTAGTGCAG”: 19000 fluorescence intensity (a.u.); for “AACAAGGGAGGGAGGGGCGGCGATCTCCATCTGGCGAGCACGGAGTCACCTAGTGCAG”: 10900 fluorescence intensity (a.u.).

As to “ACTCGCGATATGCTTGTAACTTGGTTTGGTATTCCATTCTCGGAGTCACCTAGTGCAG”, the binding signal is 9670 fluorescence intensity (a.u.). The same measure for “CTGCACATGATTTCAATCTACTATGGACATTCTCACTCTCCGGAGTCACCTAGTGCAG”: 12100 fluorescence intensity (a.u.); for “CCCCTATTTTGTTACCTCATTATTCTCGTATTCCCCTTTTCGGAGTCACCTAGTGCAG”: 9810 fluorescence intensity (a.u.); for “TATGACGCCGTTGACTTATTGACTAACGTTTGACCATTCGCGGAGTCACCTAGTGCAG”: 21500 fluorescence intensity (a.u.). For “CTCAGCTTCCGTTATTACCTCTGCGCACAAGTTACCGGGCCGGAGTCACCTAGTGCAG”, the binding signal is 8720 fluorescence intensity (a.u.).

Take “TCTTCTCACTCTAATCAAATCTCTCTCTCTCTCTCTCTCTCGGAGTCACCTAGTGCAG”: the binding signal is 8280 fluorescence intensity (a.u.). The same measure for “TTTTTTTTTCCTTTTGCTGACATGCATTATGTTTTCTATTCGGAGTCACCTAGTGCAG”: 10000 fluorescence intensity (a.u.).

In the case of “TTGACCTGCTAGCCTTTTTTTTTTCGCAAATCTATTCCTGCGGAGTCACCTAGTGCAG”, the binding signal was 8440 fluorescence intensity (a.u.). On to “TGGGACTTTATTTGCACTGGTTTTGGGAGTTGAGGGACACCGGAGTCACCTAGTGCAG”, for which the binding signal was 8550 fluorescence intensity (a.u.).
